Compound activity: PubChem, Broad Institute
Rtt109 Vps75 = C. albicans Rtt109 histone acetyltransferase inhibition; Q5AAJ8; purified Rtt109/Vps75, ThioGlo CoA-SH fluorescence, 4 h; inhibition, % at 34.9 µM; hit rate 0.16% among 330,000;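 active = inhibition of at least 50% in every replicate; inconclusive = best replicate reaches 50% inhibition but some replicates fall short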
Target sequence (Q5AAJ8 whole entry, looked up): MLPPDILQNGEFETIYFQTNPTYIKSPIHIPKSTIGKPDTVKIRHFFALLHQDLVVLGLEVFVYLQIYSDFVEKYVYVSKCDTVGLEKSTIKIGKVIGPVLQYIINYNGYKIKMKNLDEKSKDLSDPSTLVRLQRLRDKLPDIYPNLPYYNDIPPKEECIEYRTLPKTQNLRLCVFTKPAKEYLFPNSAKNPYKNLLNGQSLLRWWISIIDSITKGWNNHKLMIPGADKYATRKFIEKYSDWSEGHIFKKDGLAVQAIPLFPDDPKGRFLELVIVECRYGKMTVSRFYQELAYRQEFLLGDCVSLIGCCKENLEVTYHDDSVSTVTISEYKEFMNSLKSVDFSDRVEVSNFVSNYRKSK
esBAF inh = SWI/SNF esBAF complex inhibition. mouse ES cells, Bmi1-luciferase knock-in reporter, 24 h; 100% = twice the neutral-well signal. reporter increase, % at 12.5 µM. hit rate 2% among 350,000. AID 602393; in the data active = activation above about 40%; inconclusive = no clear call, values can overlap the other calls;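 also: 0% = median of the plate's neutral control wells and 100% = double that signal; a rise in the Bmi1 reporter signal indicates esBAF inhibition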
Wnt act = activators of Wnt/beta-catenin signaling; Wnt/beta-catenin reporter cell assay, activator, plate reader; activation, % at 9.35 µM; hit rate 1.2% among 300,000; in the data active = activation above about 30%, passing the limit was not always enough; inconclusive = no clear call, values can overlap the other calls;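 also: 0% = neutral control wells and 100% = positive control wells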
C2C12 statin = suppression of simvastatin myotoxicity; hit rate 0.78% among 330,000; C2C12 myotubes + simvastatin, ATP luminescence, 48 h; scaled: DMSO 0, geranylgeraniol control 100; rescue of ATP level, % at 7.49 µM;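 active = mean ATP rescue above about 67%, or every replicate alone reaching that limit, limit read from the data, passing the limit was not always enough; inconclusive = no clear call, values can overlap the other calls; inactive = mean under the limit and some replicate under it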;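 also: myotubes were challenged with 10 µM simvastatin during compound exposure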
MITF act = activators of MITF-driven TRPM1 promoter activity in SK-MEL-5 cells | SK-MEL-5 TRPM1-promoter luciferase, 24 h; % of positive control, neutral wells = 0 | activation, % at 12.5 µM | hit rate 0.75% among 300,000;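 active = mean activation of at least 80% with every replicate also reaching 80%; inconclusive = mean reaches 80% but some replicate falls short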;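 also: 0% = neutral control wells and 100% = parthenolide positive control wells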
* = called active by the depositor; ? = inconclusive; . = no result shown. In the library only some 3.1% were active in any assay of this set; here they are far more common.

SMILES | Rtt109 Vps75 | esBAF inh | Wnt act | C2C12 statin | MITF act
C[C@@H]1CN([C@@H](C)CO)C(=O)c2cccc(NC(=O)c3ccncc3)c2O[C@@H]1CN(C)S(=O)(=O)c1ccc(Cl)cc1 | . | 2.0 | . | 73.0* | .
O=[N+]([O-])c1ccc(N=Nc2ncc[nH]2)cc1 | 1.9 | -50.8 | 53.5* | 22.3 | -13.3
Cc1ccc(S(=O)(=O)N[C@H]2CC[C@H](CC(=O)NCCCN(C)C)O[C@H]2CO)cc1 | . | -4.1 | . | -3.6 | .
CN(C)C(=O)c1ccc(-c2ccc([C@H]3[C@@H](C#N)N(C(=O)Cc4ccccn4)[C@H]3CO)cc2)cc1 | . | -2.6 | . | -12.6 | .
COc1cc(C(=O)NCc2ccc(-c3nc4ccccc4s3)cc2)cc(OC)c1OC | -1.2 | . | -2.1 | . | 47.6
C[C@H](CO)N1C[C@H](C)[C@@H](CN(C)S(=O)(=O)c2ccccc2)OCCCC[C@H](C)Oc2ccc(NS(=O)(=O)c3ccc(F)cc3)cc2C1=O | . | -3.5 | . | . | .
O=C(CNS(=O)(=O)c1ccc(Br)s1)N1CCN(c2ncccn2)CC1 | 0.1 | -3.3 | . | 149.6* | 1.6
C[C@@H]1CCCCO[C@@H](CN(C)S(=O)(=O)c2cccs2)[C@@H](C)CN([C@@H](C)CO)C(=O)c2cc(NC(=O)c3ccccc3)ccc2O1 | . | -4.1 | . | . | .
O=C(Nc1ccc(N2CCCC2)c(Cl)c1)c1cccc(-c2cc3ccccc3oc2=O)c1 | -11.4 | . | 0.7 | . | 10.0
COc1ccc(C=NCCCN2CCOCC2)cc1 | -1.6 | 6.5 | . | 87.6* | 0.7
CC(C)NC(=O)NCC[C@@H]1CC[C@H](NC(=O)CN(C)C)[C@H](CO)O1 | . | -1.2 | . | -8.5 | .
O=C(COc1ccc(F)cc1)c1ccc2c(c1)CCCC2 | -1.8 | 41.5* | . | 1.2 | ?
O=C(Nc1ccccc1)N1C[C@@H]2[C@H](c3ccccc31)[C@H](CO)N2C(=O)c1ccncc1 | . | 10.9 | . | -5.5 | .
COc1cc(CNCCc2ccc(F)cc2)ccc1OCc1ccc(Cl)nc1 | 4.5 | 3.2 | . | 9.4 | 20.0
CSc1nnc(-c2ccccc2)c(=O)[nH]1 | -2.8 | -1.2 | -0.1 | 96.7* | 0.4
Fc1cc(Cl)c(OCc2noc(-c3ccsc3)n2)c(Cl)c1 | 6.4 | . | -0.1 | . | 90.1*
COc1ccc(-n2cnc3sc(-c4ccccc4)cc3c2=O)cc1 | -7.3 | 34.0 | . | -24.4 | 123.6*
CCOc1ccccc1NC(=O)Nc1ccc2c(c1)CCC2 | -6.5 | 48.0* | 14.8 | -10.4 | 28.3
CCCNC(=O)Nc1ccc2c(c1)C(=O)N(C)C[C@H](OC)[C@H](C)CN(CCC(F)(F)F)[C@H](C)CO2 | . | -1.1 | . | 0.3 | .
CCCNC(=O)C[C@H]1CC[C@H]2[C@H](COc3ccc(NC(=O)c4cccc(C(F)(F)F)c4)cc3C(=O)N2C)O1 | . | 6.7 | . | 6.5 | .
O=C(Nc1ccc2c3c(cccc13)CC2)c1ccccc1 | . | 48.2* | 16.3 | -6.8 | .
C[C@H]1CCCCO[C@H](CN(C)S(=O)(=O)c2ccc(F)cc2)[C@@H](C)CN([C@@H](C)CO)C(=O)c2cc(NS(=O)(=O)c3ccc(Cl)cc3)ccc2O1 | . | 1.9 | . | . | .
CCc1ccc(CCC(=O)Nc2sc(C)c(C)c2C(=O)OC)o1 | -4.4 | -4.5 | -1.3 | 94.1* | -13.9
CCOC(=O)CN(C(=O)CSc1nnc(-c2ccncc2)n1CCCN(C)C)c1ccccc1 | -7.1 | . | 35.9* | . | .
O=c1cc(CN2CCN(CCO)CC2)c2cc3c(cc2o1)CCC3 | -6.4 | -0.8 | -5.1 | 7.3 | -6.6
SMILES | Rtt109 Vps75 | esBAF inh | Wnt act | C2C12 statin | MITF act
CN(C)CC(=O)N1CCCCN2[C@@H](CO)[C@H](c3ccc(/C=C/c4ccccc4)cc3)[C@@H]2C1 | . | -1.2 | . | -92.0 | .
CC(C)(C)c1cc(-c2n[nH]c(=S)n2-c2ccccc2F)n[nH]1 | 1.7 | 6.7 | 34.0* | 17.4 | .
CC=Cc1ccc2n(c1=O)C[C@@H]1[C@@H](CO)[C@H](C(=O)N[C@@H](C)c3ccccc3)[C@H]2N1Cc1cccnc1 (mixture of isomers) | . | 0.6 | . | -16.1 | .
COc1ccc2nc(Nc3nc(C)c(C(C)=O)s3)sc2c1 | -2.9 | 37.8 | 55.9* | 17.7 | 69.2
O=C1C(C=NCCN2CCOCC2)=C(O)c2ccccc21 | 4.6 | 51.4* | 33.8* | 8.2 | 35.3
COCC#Cc1cnc2c(c1)C(=O)N([C@H](C)CO)C[C@H](C)[C@H](CN(C)C(=O)C1CC1)O2 | . | . | . | 4.2 | .
COc1cccc(C(=O)Nc2cccc(-c3ccc(N4CCOCC4)nn3)c2)c1 | 5.5 | 66.6* | 22.4 | -31.5 | 136.9*
NC(=O)c1ccc(NCCc2cccs2)cc1 | . | 21.1 | 2.6 | -3.6 | .
C[C@@H]1CN([C@@H](C)CO)S(=O)(=O)c2ccc(-c3ccncc3)cc2O[C@H]1CN(C)S(=O)(=O)c1ccccc1F | . | 1.7 | . | -9.1 | .
COc1cccc(-c2nc(CS(=O)(=O)CC(=O)NCCC(C)C)c(C)o2)c1 | -4.3 | 4.7 | 38.0* | 23.3 | -7.4
CCOC(=O)C1=NN(C(=O)Nc2ccc(OC)cc2)C2C(=O)N(c3cccc(C(F)(F)F)c3)C(=O)C12 (stereo not given) | 2.4 | -6.1 | . | 101.7* | -9.3
C/C=C/c1cnc2c(c1)C(=O)N([C@H](C)CO)C[C@H](C)[C@H](CN(C)C(=O)C1CCC1)O2 | . | . | . | 13.2 | .
CN(CC(=O)Nc1ccc(N2CCOCC2)cc1)CC(=O)Nc1ccccc1C#N | 7.6 | 1.4 | -5.0 | 94.8* | 0.1
O=C(O)c1cc(/C=C/c2ccc(N3CCOCC3)c([N+](=O)[O-])c2)nc2ccccc12 | -2.5 | . | 34.0* | . | -1.1
CCN1CCN(c2cc(C)c3cc(NC(=O)c4cc(OC)cc(OC)c4)ccc3n2)CC1 | 10.5 | 12.4 | 32.3* | -23.9 | 6.6
Cc1ccc(CN(C)C(=O)c2cc(COc3ccc(F)cc3Cl)on2)o1 | 14.4 | 60.4* | 5.9 | 1.2 | 30.1
O=C(O)/C=C/C(=O)Nc1ccccc1C(=O)OCC(=O)c1ccc2c(c1)OCCO2 | -45.8 | . | 31.5* | . | 14.9
COc1ccc2nc(SCc3cccc(C)c3)nc(C)c2c1 | -1.4 | . | 47.7* | . | 70.7
O=C(NCc1ccccc1)C1=C[C@@H](c2ccccc2)C[C@@H](OCc2ccc(CO)cc2)O1 | -1.3 | 13.8 | -0.4 | 5.6 | -6.2
CCCNC(=O)[C@@H]1[C@@H](CO)[C@@H]2Cn3c(ccc(C4=CCCC4)c3=O)[C@@H]2N1CCC | . | -3.8 | . | 7.1 | .
Cc1cc(C)c2c(N)c(C(=O)N/N=C/c3cccs3)sc2n1 | . | . | 44.6* | . | .
O=C(C[C@H]1CC[C@H]2[C@@H](COC[C@@H](O)CN2S(=O)(=O)c2ccc(F)cc2)O1)N1CCc2ccccc2C1 | . | 1.1 | . | -1.1 | .
C[C@H]1CN([C@@H](C)CO)C(=O)c2cccc(NS(=O)(=O)c3cn(C)cn3)c2O[C@H]1CN(C)S(=O)(=O)c1ccc(Cl)cc1 | . | 3.1 | . | -21.3 | .
O=C(Nc1nccs1)C(Br)C(Br)c1ccccc1 (stereo not given) | -1.4 | 14.1 | 37.1* | -37.6 | 54.1
COc1ccc(CCNC(=O)C2CC(c3ccc([N+](=O)[O-])cc3)=NO2)cc1 (stereo not given) | -18.7 | 37.4 | 6.9 | 10.1 | .
O=C(Cn1cnc2ccccc21)N/N=C/C(Br)=C/c1ccccc1 | -4.7 | . | 36.8* | . | -5.0
O=C(CSc1nc2ccccc2[nH]1)c1ccc2c(c1)OCO2 | 6.1 | 9.1 | 54.4* | -4.7 | .
COc1cc(C(=O)Nc2ccc(Cl)c(C(F)(F)F)c2)cc(OC)c1OC | 1.1 | 2.1 | -4.7 | -6.8 | 9.5
COc1ccccc1NC(=O)COc1ccc(CO)cc1Cl | 7.2 | 51.3* | -2.6 | 75.2* | .
